Test results published in PubChem BioAssay (NCATS).
Results filed as inconclusive are left out. Activity calls are given as the source filed them. Unless noted, calls follow the shape of the full dose curve.

Tests used:
[1] = molecular target: Peroxisome proliferator-activated receptor gamma (Homo sapiens) (UniProt P37231); assay: qHTS assay for small molecule agonists of peroxisome proliferator-activated receptor gamma signaling (AID 588536; active = well fitted curve in the direction sought with a large enough effect in the signal ratio, with a control signal flat, not every such curve was filed as active; the % refers to the signal ratio;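 also: 0% = DMSO basal wells and 100% = rosiglitazone at 2 µM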)
Summary of the method: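 Cells were plated and held 6–6.5 h at 37 C, then compounds were added as a titration series. After a further 16 h, CCF4 dye was loaded for 2 h at room temperature and emission at 460/530 nm recorded.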

[2] = molecular target: Vitamin D3 receptor (Homo sapiens) (UniProt P11473); assay: qHTS assay for small molecule antagonists of vitamin D receptor signaling (AID 588541);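 also: receptor activated by calcitriol during compound treatment; series mostly up to about 77 µM; % is scaled to controls: 0 for no effect and ±100 for the full control effect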
Summary of the method: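 Antagonist-mode beta-lactamase reporter assay: HEK293T VDR-UAS-bla cells were exposed to titrated compound alongside 1-alpha,25-dihydroxyvitamin D3 at 3 nM final for 16 h. Values were normalized to the 50 nM agonist control and DMSO basal, with IC50 and efficacy from Hill equation fits.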

[3] = molecular target: Vitamin D3 receptor (Homo sapiens) (UniProt P11473); assay: qHTS assay for small molecule agonists of vitamin D receptor signaling (AID 588543);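 also: 0% = DMSO basal and 100% = reference agonist control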
Summary of the method: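 GeneBLAzer VDR-UAS-bla HEK293T cells in 2% charcoal-stripped FBS medium were dosed with compound titrations for 16 h at 37 °C; CCF4 β-lactamase readout (405 nm ex, 460/530 nm em). EC50 and efficacy from Hill fits, normalized to 50 nM calcitriol (100%) and DMSO (0%).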

[4] = qHTS assay for small molecule agonists of retinoid X receptor alpha signaling (AID 588544); settings: HEK293T RXRa-UAS-bla, beta-lactamase reporter, 18 h; 530 nm emission
[5] = molecular target: Thyroid hormone receptor beta (Homo sapiens) (UniProt P10828); assay: qHTS assay for small molecule agonists of thyroid hormone receptor beta signaling (AID 588545);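 also: 0% = DMSO only and 100% = 10 nM T3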
Summary of the method: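 Efficacy and EC50 values derive from Hill fits of qHTS titration data, normalized to 10 nM T3 and DMSO-only wells. HEK 293 reporter cells were stimulated for 18 hrs at 37 C, with beta-lactamase activity measured by CCF4 fluorescence.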

[6] = qHTS assay for small molecule antagonists of retinoid X receptor alpha signaling (AID 588546; active = well fitted inhibition curve with a large enough effect in the signal ratio, with a control signal flat, not every such curve was filed as active; the % refers to the signal ratio;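 also: cells stimulated with 9-cis-retinoic acid as agonist; % is scaled to controls: 0 for no effect and ±100 for the full control effect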); settings: HEK293T RXRa-UAS-bla, beta-lactamase ratio, antagonist mode; measured here: W530 green channel, cytotoxicity proxy
Summary of the method: (§1)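 Beta-lactamase reporter inhibition, read as CCF4 fluorescence ratio (ex 405, em 460/530 nm) after 2 h at RT. HEK293T UAS-bla cells, 2500/well, were stimulated with 9-cis-RA at 500 or 100 nM final alongside test compound for 18 h at 37 C.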

[7] = molecular target: Retinoic acid receptor RXR-alpha (Homo sapiens) (UniProt P19793); assay: as above; settings: HEK293T RXRa-UAS-bla, beta-lactamase ratio, antagonist mode
Summary of the method: as §1

[8] = qHTS assay for small molecule agonists of the antioxidant response element (ARE) signaling pathway (AID 651741; active = well fitted activation curve with a large enough effect in the signal ratio; the % refers to the signal ratio; also: % of control where 0% means no effect)
Summary of the method: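 Beta-lactamase reporter under ARE control in HepG2 cells, 2,000 per well, was induced by 16 h compound treatment at 37 C. Read-out was fluorescence from LiveBLAzer B/G FRET substrate after 2 h at room temperature.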

[9] = qHTS assay for small molecule activators of the nuclear factor-kappa B (NF-kB) signaling pathway (AID 651749; active = well fitted activation curve with a large enough effect in the signal ratio; the % refers to the signal ratio; also: series mostly up to about 77 µM; % of control where 0% means no effect); settings: NF-kB-bla ME-180 cells, beta-lactamase FRET ratio, 16 h; stronger effect = higher value
Summary of the method: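 Activation measured after 16 hr compound treatment at 37C, 5% CO2, of 2,000 ME-180 cells/well stably expressing an NF-kB response element–driven beta-lactamase reporter, via FRET-disruption fluorescence.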

[10] = qHTS assay for small molecule disruptors of the mitochondrial membrane potential - 1 hr assay (AID 651754); also: % is scaled to controls: 0 for no effect and ±100 for the full control effect; nearly all actives have a fitted effect of over 35% in size
Summary of the method: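 Mitochondrial potential in living HepG2 cells after 1 hr compound treatment at 37C was read with Mito-MPS dye added for a further 30 min. Red aggregate and green monomer fluorescence were measured; loss of potential leaves dye as cytoplasmic monomers.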

[11] = qHTS assay for small molecule disruptors of the mitochondrial membrane potential - 5 hr assay (AID 651755); also: % is scaled to controls: 0 for no effect and ±100 for the full control effect; nearly all actives have a fitted effect of over 40% in size
Summary of the method: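 Membrane-potential dye readout: red aggregate (540 ex/590 em) versus green monomer (490 ex/535 em) fluorescence after 30 min dye loading, following 5 hr compound exposure at 37C of overnight-plated HepG2 cells.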

[12] = molecular target: Tumor necrosis factor (Homo sapiens) (UniProt P01375); assay: qHTS assay to identify small molecules that stimulate Tumor Necrosis Factor-alpha (TNF-alpha) secretion (AID 651757; active = well fitted curve in the direction sought with a large enough effect in the signal ratio; the % refers to the signal ratio; also: 0% is about no effect)
Summary of the method: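 Secreted TNF-alpha quantified by TR-FRET sandwich of two labeled anti-TNF-alpha antibodies, incubated 3 hr at room temperature. Preceded by 17 hr, 37 C compound treatment of THP-1 cells at 3000 cells/well.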

[13] = qHTS assay for environmental chemicals that activate the Aryl hydrocarbon Receptor (AhR) signaling pathway (AID 651777; active = well fitted curve in the direction sought with a large enough effect; an effect the other way counts as inactive or inconclusive; also: % of control where 0% means no effect; nearly all actives have a fitted effect of over 15% in size); settings: 1A2-DRE human hepatoma cells, luciferase, 24 h; activation: stronger effect = higher value
Summary of the method: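 Following a 24 hr incubation with test chemicals at 37 C and 5% CO2, 1A2-DRE human hepatoma cells received One-Glo reagent; after 30 min at room temperature, luciferase output reflected CYP1A2 induction via AhR.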

[14] = molecular target: Peroxisome proliferator-activated receptor alpha (Homo sapiens) (UniProt Q07869); assay: qHTS assay for small molecule agonists of the peroxisome proliferator-activated receptor alpha (PPARalpha) signaling pathway (AID 651778; active = well fitted curve in the direction sought with a large enough effect; an effect the other way counts as inactive or inconclusive; also: % of control where 0% means no effect); settings: PathHunter PPARalpha complementation, chemiluminescence, 6 h; max response: stronger effect = higher value
Summary of the method: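 Chemiluminescence from complemented enzyme reported PPARalpha activation in cells after 6 hr of compound treatment at 37 C. The detection reagent was incubated for 60 min at room temperature, and compounds were scored as agonists.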

[15] = molecular target: Nuclear receptor ROR-gamma (Homo sapiens) (UniProt P51449); assay: qHTS assay for small molecule antagonists of the retinoid-related orphan receptor gamma (ROR-gamma) signaling pathway (AID 651802; active = well fitted curve in the direction sought with a large enough effect; an effect the other way counts as inactive or inconclusive;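 also: CHO cells with doxycycline-induced ROR-gamma expression; luciferase reporter luminescence driven by ROR response element; series mostly up to about 92 µM; % is scaled to controls: 0 for no effect and ±100 for the full control effect; nearly all actives have a fitted effect of over 60% in size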)
Summary of the method: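 Luminescence (One-Glo, 30 min RT) measured 16 h after compound addition and doxycycline induction at 37C. Reporter: RORE-luciferase under TET-inducible ROR-gamma in CHO cells.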

[16] = qHTS assay for small molecule agonists of the antioxidant response element (ARE) signaling pathway measured by Nrf2-dependant transcriptional activity (AID 720636; active = well fitted curve in the direction sought with a large enough effect in the repeat runs; an effect the other way counts as inactive or inconclusive;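 also: HepG2 cells with an ARE-driven luciferase reporter; % of control where 0% means no effect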)
Summary of the method: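 ONE-Glo luminescence, read 30 min after reagent addition at room temperature, reflected ARE reporter activity in HepG2 cells that had been incubated with compound for 16 hr at 37 C in 1% dialyzed FBS.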

[17] = qHTS assay for small molecule antagonists of the retinoid-related orphan receptor gamma (ROR-gamma) signaling pathway - cell viability counter screen (AID 720652; active = well fitted curve in the direction sought with a large enough effect in the repeat runs; an effect the other way counts as inactive or inconclusive;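 also: CHO reporter cells with doxycycline-induced ROR-gamma expression; series mostly up to about 92 µM; compound exposure lasted 16 hr before ATP read; % is scaled to controls: 0 for no effect and ±100 for the full control effect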)
Summary of the method: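 Cytotoxicity counter screen: intracellular ATP (CellTiter-Glo luminescence) measured in the doxycycline-induced CHO RORE-luciferase reporter line after 16 hr compound exposure at 37 C, 5% CO2.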

[18] = qHTS assay for small molecule agonists of the antioxidant response element (ARE) signaling pathway measured by Nrf2-dependant transcriptional activity - cell viability counter screen (AID 720653; active = well fitted curve in the direction sought with a large enough effect in the repeat runs; an effect the other way counts as inactive or inconclusive; also: % is scaled to controls: 0 for no effect and ±100 for the full control effect); settings: ARE-bla HepG2 viability, CellTiter-Glo ATP luminescence, 16 h; max response: stronger effect = lower value
Summary of the method: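 Cytotoxicity counter screen: intracellular ATP quantified by CellTiter-Glo luminescence in the same ARE-bla HepG2 plates, after 16 h compound exposure and a 2 h beta-lactamase substrate step.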

[19] = qHTS assay for cell viability of HEK293 cells (AID 743288; active = well fitted curve in the direction sought with a large enough effect; an effect the other way counts as inactive or inconclusive; also: % is scaled to controls: 0 for no effect and ±100 for the full control effect; nearly all actives have a fitted effect of over 50% in size); settings: ATP luminescence (CellTiter-Glo), 18 h; max response: stronger effect = lower value
Summary of the method: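 After 18 h compound exposure at 37 C, parental HEK293 cells (2,000/well) are lysed with CellTiter-Glo and luminescence is read following 30 min at room temperature.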

[20] = qHTS assay for cell viability of the p53RE-bla HCT-116 cell line (AID 743292; active = well fitted curve in the direction sought with a large enough effect; an effect the other way counts as inactive or inconclusive; also: % is scaled to controls: 0 for no effect and ±100 for the full control effect; nearly all actives have a fitted effect of over 55% in size)
Summary of the method: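 After plating at 4,000 cells per well and a 5 h rest at 37 C, HCT-116 cells carrying p53RE-bla received test chemicals in DMSO. Sixteen hours later at 37 C, CellTiter-Glo was added and luminescence recorded following 30 min at room temperature.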

[21] = molecular target: Nuclear receptor subfamily 1 group I member 2 (Rattus norvegicus) (UniProt Q9R1A7); assay: qHTS assay for small molecule activators of the rat pregnane X receptor (rPXR) signaling pathway (AID 651751; call rule not given here; also: 0% is about no effect); settings: rPXR reporter cells, luciferase (One-Glo), 24 h
[22] = qHTS assay for small molecule activators of the human pregnane X receptor (PXR) signaling pathway (AID 720659; call rule not given here; also: 0% is about no effect)

Vitamin D3 receptor (Homo sapiens), sequence (P11473 whole entry, looked up): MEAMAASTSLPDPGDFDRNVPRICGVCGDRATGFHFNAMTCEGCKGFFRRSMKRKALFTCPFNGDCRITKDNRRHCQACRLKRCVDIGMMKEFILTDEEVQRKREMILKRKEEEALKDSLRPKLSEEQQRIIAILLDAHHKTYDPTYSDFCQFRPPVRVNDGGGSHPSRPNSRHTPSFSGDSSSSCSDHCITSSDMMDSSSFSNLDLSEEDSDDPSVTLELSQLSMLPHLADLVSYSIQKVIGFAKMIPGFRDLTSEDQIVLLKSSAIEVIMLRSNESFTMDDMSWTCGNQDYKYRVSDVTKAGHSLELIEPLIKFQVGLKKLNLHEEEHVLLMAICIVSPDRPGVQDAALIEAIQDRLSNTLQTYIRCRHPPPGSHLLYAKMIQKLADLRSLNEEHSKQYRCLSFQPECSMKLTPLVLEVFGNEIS
Retinoic acid receptor RXR-alpha (Homo sapiens), sequence (P19793 whole entry, looked up): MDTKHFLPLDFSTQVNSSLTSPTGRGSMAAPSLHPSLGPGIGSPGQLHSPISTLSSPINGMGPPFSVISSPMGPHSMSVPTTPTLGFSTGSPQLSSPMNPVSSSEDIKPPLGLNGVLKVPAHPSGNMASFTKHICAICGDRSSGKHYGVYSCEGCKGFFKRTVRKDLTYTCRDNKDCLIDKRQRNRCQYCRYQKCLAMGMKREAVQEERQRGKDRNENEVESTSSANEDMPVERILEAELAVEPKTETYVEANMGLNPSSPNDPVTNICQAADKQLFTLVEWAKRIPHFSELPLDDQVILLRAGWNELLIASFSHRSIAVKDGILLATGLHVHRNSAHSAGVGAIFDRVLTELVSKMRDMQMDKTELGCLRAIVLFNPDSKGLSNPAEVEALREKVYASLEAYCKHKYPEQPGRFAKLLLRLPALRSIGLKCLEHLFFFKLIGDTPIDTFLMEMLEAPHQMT
Nuclear receptor ROR-gamma (Homo sapiens), sequence (P51449 whole entry, looked up): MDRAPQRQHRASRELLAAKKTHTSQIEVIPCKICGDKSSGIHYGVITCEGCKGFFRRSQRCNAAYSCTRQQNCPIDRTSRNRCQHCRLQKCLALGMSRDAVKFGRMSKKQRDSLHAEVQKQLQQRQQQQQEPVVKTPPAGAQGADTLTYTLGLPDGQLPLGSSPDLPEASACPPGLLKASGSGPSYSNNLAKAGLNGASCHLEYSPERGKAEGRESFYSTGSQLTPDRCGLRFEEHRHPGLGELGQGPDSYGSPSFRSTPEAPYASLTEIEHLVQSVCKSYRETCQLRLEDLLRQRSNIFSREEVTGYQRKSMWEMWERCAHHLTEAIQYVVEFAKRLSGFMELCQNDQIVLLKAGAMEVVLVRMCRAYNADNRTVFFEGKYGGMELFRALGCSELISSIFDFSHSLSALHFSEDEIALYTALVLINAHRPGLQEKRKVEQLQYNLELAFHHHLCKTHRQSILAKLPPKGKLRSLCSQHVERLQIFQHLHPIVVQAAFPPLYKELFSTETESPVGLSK
Peroxisome proliferator-activated receptor alpha (Homo sapiens), sequence (Q07869 whole entry, looked up): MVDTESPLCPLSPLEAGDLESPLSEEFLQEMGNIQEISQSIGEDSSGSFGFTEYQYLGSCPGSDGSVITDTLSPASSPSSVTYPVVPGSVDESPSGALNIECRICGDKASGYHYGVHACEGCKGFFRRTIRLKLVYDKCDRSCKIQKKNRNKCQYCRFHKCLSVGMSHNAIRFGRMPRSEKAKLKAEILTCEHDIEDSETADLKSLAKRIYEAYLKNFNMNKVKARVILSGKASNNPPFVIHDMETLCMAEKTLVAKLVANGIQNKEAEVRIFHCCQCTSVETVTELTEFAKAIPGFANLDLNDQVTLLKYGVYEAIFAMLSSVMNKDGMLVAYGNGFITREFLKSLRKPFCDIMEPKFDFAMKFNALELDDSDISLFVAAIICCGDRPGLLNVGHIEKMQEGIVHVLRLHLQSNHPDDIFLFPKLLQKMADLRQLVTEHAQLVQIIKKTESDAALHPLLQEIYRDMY
Peroxisome proliferator-activated receptor gamma (Homo sapiens), sequence (P37231 whole entry, looked up): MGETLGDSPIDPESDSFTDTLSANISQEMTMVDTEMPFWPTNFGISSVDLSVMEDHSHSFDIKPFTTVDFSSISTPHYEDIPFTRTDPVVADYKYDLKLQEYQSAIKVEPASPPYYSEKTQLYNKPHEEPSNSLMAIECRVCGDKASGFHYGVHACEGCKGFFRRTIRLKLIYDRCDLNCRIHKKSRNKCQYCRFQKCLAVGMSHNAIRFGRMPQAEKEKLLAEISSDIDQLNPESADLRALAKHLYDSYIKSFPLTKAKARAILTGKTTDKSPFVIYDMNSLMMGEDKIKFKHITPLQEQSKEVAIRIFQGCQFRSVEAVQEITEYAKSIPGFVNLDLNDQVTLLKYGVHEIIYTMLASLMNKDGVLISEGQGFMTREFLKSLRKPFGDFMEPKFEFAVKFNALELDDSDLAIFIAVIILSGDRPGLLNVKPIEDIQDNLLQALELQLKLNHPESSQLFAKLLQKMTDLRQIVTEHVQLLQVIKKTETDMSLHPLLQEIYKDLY
Nuclear receptor subfamily 1 group I member 2 (Rattus norvegicus), sequence (Q9R1A7 whole entry, looked up): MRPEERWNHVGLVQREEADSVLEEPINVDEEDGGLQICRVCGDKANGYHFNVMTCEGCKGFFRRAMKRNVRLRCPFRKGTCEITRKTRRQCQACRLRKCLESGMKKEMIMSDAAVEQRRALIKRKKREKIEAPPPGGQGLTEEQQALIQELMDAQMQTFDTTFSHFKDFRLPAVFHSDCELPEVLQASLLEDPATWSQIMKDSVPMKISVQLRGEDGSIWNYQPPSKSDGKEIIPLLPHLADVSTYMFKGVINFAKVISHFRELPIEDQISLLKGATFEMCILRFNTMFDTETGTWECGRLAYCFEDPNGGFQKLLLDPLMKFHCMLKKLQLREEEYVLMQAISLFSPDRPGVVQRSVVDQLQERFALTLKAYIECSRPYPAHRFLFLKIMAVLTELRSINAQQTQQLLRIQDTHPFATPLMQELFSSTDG
Thyroid hormone receptor beta (Homo sapiens), sequence (P10828 whole entry, looked up): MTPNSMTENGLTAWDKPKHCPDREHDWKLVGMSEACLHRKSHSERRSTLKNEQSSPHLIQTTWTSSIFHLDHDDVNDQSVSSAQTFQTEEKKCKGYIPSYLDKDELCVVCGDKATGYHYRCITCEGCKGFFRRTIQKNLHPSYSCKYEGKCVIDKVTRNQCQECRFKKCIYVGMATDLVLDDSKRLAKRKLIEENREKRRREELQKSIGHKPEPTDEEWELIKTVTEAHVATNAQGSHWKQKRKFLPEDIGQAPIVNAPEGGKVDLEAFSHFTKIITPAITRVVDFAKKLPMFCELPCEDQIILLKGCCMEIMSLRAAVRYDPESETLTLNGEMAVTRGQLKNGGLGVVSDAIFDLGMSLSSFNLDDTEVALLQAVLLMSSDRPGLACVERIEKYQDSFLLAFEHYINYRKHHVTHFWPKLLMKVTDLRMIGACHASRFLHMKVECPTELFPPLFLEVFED
Tumor necrosis factor (Homo sapiens), sequence (P01375 whole entry, looked up): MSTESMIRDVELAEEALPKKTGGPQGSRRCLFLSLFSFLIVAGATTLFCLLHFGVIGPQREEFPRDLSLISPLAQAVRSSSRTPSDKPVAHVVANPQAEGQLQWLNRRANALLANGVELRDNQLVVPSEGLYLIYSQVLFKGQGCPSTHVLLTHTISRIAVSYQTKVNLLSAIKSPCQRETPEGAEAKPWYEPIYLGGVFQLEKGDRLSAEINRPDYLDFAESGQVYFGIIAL

CCCCCC/C(C=O)=C\c1ccccc1
inactive: outcome [1] | Potency [2] | outcome [3] | outcome [5] | max response [7] 9.05% | Potency [8] | activation [9] -0.556% | Potency [10] | Potency [11] | outcome [12] | activation [13] -0.354% | max response [14] -1.11% | Potency [15] | Potency [16] | Potency [17] | max response [18] 3.47% | max response [19] -1.93% | Potency [20] | max response [21] -2.08% | outcome [22]
10.6%: max response [6]
3.46%: max response [4]
